Data published in PubChem BioAssay (Tox21).
Records with an inconclusive call do not appear. The source made the active and inactive calls. Unless noted, the call rests on the fitted dose curve; in most records, active means well fitted curve in the direction sought with a large enough effect in the repeat runs; inconclusive means weak or mixed curves; inactive means no such curve, though single readings can be large; an effect the other way counts as inactive or inconclusive.

Columns and labels:
[1] = qHTS assay to identify small molecule agonists of the RXR signaling pathway - cell viability counter screen (AID 1159529); further: nearly all actives have a fitted effect of over 50% in size
Method in brief: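 Compounds dissolved in DMSO were pinned onto HEK 293T cells carrying a beta-lactamase reporter under RXR-alpha control and incubated 16 hr. Cytotoxicity was then quantified by CellTiter-Glo luminescence.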

[2] = qHTS assay to identify small molecule antagonists of the retinoic acid receptor (RAR) signaling pathway (AID 1159552; further: nearly all actives have a fitted effect of over 50% in size)
Method in brief: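 Test chemicals and DMSO controls were pin-transferred onto C3RL4 cells a day after seeding; retinol (1 uM final) followed at once. Luminescent reporter output was quantified after 6 hr of co-incubation and 30 min with detection reagent.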

[3] = qHTS assay to identify small molecule agonists of the retinoic acid receptor (RAR) signaling pathway (AID 1159553); further: potency means the concentration at half of the fitted maximal effect
Method in brief: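 Luminescence was measured 30 min after luciferase reagent addition at room temperature. Before that, C3RL4 reporter cells (1,000 per well, plated overnight) were treated with compound for 6 hr at 37 C and 5% CO2.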

[4] = qHTS assay to identify small molecule antagonists of the estrogen related receptor (ERR) signaling pathway from Tox21 library - cell viability counter screen (AID 1224834); further: nearly all actives have a fitted effect of over 30% in size
Method in brief: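 CellTiter-Fluor fluorescence, read after 30 min at 37 C, measures viability of ERR cells. Cells plated at 2,000/well and incubated 6 h before pin-tool compound addition, then exposed 17.5 hours at 37 C.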

[5] = target: Luciferin 4-monooxygenase (Photinus pyralis) (UniProt P08659); assay: qHTS assay to identify small molecule inhibitors of firefly luciferase (AID 1224835); further: nearly all actives have a fitted effect of over 25% in size; further: potency means the concentration at half of the fitted maximal effect
Sequence of Luciferin 4-monooxygenase (Photinus pyralis) (P08659 whole entry, looked up): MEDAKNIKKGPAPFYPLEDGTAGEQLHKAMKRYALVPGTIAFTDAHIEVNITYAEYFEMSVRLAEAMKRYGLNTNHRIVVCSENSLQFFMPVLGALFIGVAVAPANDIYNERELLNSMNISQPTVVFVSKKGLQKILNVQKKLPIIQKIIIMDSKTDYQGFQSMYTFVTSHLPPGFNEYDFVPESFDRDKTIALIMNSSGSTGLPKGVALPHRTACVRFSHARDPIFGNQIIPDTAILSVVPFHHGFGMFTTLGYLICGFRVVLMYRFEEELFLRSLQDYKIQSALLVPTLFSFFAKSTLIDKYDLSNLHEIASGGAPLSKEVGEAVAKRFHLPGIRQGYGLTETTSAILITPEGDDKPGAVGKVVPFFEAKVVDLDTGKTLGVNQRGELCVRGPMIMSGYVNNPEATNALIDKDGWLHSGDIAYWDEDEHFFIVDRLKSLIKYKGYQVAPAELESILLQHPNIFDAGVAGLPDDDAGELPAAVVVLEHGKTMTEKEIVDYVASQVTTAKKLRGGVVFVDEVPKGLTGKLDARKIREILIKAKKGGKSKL
Method in brief: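 Biochemical qHTS: compounds run as interplate titrations against purified firefly enzyme, with D-luciferin and ATP each at its KM concentration. Light output recorded by CCD imaging.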

[6] = qHTS assay to identify small molecule agonists of the constitutive androstane receptor (CAR) signaling pathway - cell viability counter screen (AID 1224836); further: nearly all actives have a fitted effect of over 45% in size
Method in brief: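 23 h treatment, 37 C, 5% CO2. Cell line: HepG2 stably expressing hCAR with a CYP2B6-2.2kb construct. Co-treatment: PK11195, 0.75 uM final. Read-out: CellTiter-Fluor fluorescence intensity.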

[7] = qHTS assay to identify small molecule antagonists of the constitutive androstane receptor (CAR) signaling pathway - cell viability counter screen (AID 1224837); further: nearly all actives have a fitted effect of over 45% in size
Method in brief: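 Cytotoxicity counter-screen: CellTiter-Fluor fluorescence after 23 h compound exposure (15-point qHTS) in double-stable HepG2-CYP2B6-hCAR cells, with 50 nM CITCO added.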

[8] = target: Nuclear receptor subfamily 1 group I member 3 (Homo sapiens) (UniProt Q14994); assay: qHTS assay to identify small molecule antagonists of the constitutive androstane receptor (CAR) signaling pathway (AID 1224838);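 further: HepG2 cells stably expressing hCAR with CYP2B6 luciferase reporter stimulated by CITCO; nearly all actives have a fitted effect of over 40% in size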
Sequence of Nuclear receptor subfamily 1 group I member 3 (Homo sapiens) (Q14994 whole entry, looked up): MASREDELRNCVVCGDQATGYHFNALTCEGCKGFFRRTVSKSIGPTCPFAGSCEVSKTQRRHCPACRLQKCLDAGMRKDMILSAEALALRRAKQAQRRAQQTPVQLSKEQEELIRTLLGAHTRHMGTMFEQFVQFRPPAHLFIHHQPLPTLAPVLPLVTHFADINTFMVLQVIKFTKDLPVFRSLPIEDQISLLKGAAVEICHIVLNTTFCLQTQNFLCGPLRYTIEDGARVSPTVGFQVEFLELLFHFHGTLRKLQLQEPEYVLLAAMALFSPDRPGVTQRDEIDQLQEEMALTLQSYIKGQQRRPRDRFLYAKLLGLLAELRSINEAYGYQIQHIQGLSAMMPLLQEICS
Method in brief: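 Antagonism measured as luciferase signal (ONE-Glo, 30 min, room temperature) in CAR-stimulated cells: HepG2-CYP2B6-hCAR double-stable line exposed 24 hr at 37 C to compound in a 15-point series plus 50 nM CITCO.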

[9] = target: Nuclear receptor subfamily 1 group I member 3 (Homo sapiens) (UniProt Q14994); assay: qHTS assay to identify small molecule agonists of the constitutive androstane receptor (CAR) signaling pathway (AID 1224839); further: nearly all actives have a fitted effect of over 15% in size; further: potency means the concentration at half of the fitted maximal effect;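 on activation: HepG2 cells stably carrying human CAR and a CYP2B6 luciferase reporter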
Method in brief: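 Compounds tested at 15 concentrations on HepG2 cells stably harbouring hCAR and CYP2B6-2.2kb reporter constructs, co-treated with PK11195 (0.75 uM final), 24 h at 37 C; luminescent reporter signal quantified.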

[10] = qHTS assay to identify small molecule antagonists of the estrogen related receptor signaling pathway with the pleiotropic PPARgamma coactivator (PGC) from Tox21 10K library - cell viability counter screen (AID 1224840; active means well fitted cell-killing curve with a large enough effect in the repeat runs, not every such curve was filed as active; further: nearly all actives have a fitted effect of over 40% in size)
Method in brief: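 Counter-screen for cytotoxicity: after 17.5 h compound exposure at 37 C, CellTiter-Fluor reagent added to PGC/ERR cells for 30 min and fluorescence read. Cells were seeded at 2,000 per well 6 h before dosing.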

[11] = qHTS assay to identify small molecule agonists of the hypoxia (HIF-1) signaling pathway - cell viability counter screen (AID 1224844; calls by dose curve; further: nearly all actives have a fitted effect of over 50% in size)
Method in brief: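 Cytotoxicity measured by CellTiter-Glo ATP luminescence in the wells also read for beta-lactamase signal. Cells were HRE-bla ME-180 (2,000/well, 0.5% dialyzed FBS), exposed to compounds for 17 h at 37C.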

[12] = qHTS assay to identify small molecule agonists of H2AX (AID 1224845; active means well fitted activation curve with a large enough effect in the signal ratio in the repeat runs, not every such curve was filed as active; the % refers to the signal ratio)
Method in brief: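 Wild-type CHO-K1 cells, plated overnight, exposed 3hr at 37C to 15 concentrations (0.76% DMSO final). Lysed, then HTRF anti-pH2AX (S139) cryptate and anti-H2AX-d2 antibodies, 24 hr room temperature; 665/620 nm emission read.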

[13] = qHTS assay to identify small molecule agonists of the hypoxia (HIF-1) signaling pathway (AID 1224846; active means well fitted activation curve with a large enough effect in the signal ratio in the repeat runs, not every such curve was filed as active; the % refers to the signal ratio)
Method in brief: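 Compounds added to ME-180 cells carrying hypoxia-response-element beta-lactamase reporter (0.5% dialyzed FBS, 5 h preplating), 17 h at 37C; agonist activity detected by CCF4-AM B/G FRET read-out.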

[14] = qHTS assay to identify small molecule agonists of H2AX - cell viability counter screen (AID 1224847; calls by dose curve; further: top concentration of the series differs between compounds; nearly all actives have a fitted effect of over 30% in size)
Method in brief: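 Compounds tested at 15 concentrations were incubated 3 hr at 37C with wild-type CHO-K1 cells; cellular ATP-based luminescence (CellTiter-Glo) indicated viability.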

[15] = qHTS assay to identify small molecule agonists of the estrogen related receptor signaling pathway with the pleiotropic PPARgamma coactivator (PGC) from Tox21 10K library (AID 1224842); further: nearly all actives have a fitted effect of over 15% in size
Method in brief: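 PGC/ERR reporter cell line, 2,000 cells per well, incubated 6 h at 37 C before 23 nL compound in DMSO was added. After 18 h at 37 C, One-Glo luminescence read following 30 min at room temperature.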

[16] = target: Thyrotropin receptor (Homo sapiens) (UniProt P16473); assay: qHTS assay to identify small molecule agonists of the thyroid stimulating hormone receptor (TSHR) signaling pathway (AID 1224843; calls by dose curve; further: nearly all actives have a fitted effect of over 45% in size)
Sequence of Thyrotropin receptor (Homo sapiens) (P16473 whole entry, looked up): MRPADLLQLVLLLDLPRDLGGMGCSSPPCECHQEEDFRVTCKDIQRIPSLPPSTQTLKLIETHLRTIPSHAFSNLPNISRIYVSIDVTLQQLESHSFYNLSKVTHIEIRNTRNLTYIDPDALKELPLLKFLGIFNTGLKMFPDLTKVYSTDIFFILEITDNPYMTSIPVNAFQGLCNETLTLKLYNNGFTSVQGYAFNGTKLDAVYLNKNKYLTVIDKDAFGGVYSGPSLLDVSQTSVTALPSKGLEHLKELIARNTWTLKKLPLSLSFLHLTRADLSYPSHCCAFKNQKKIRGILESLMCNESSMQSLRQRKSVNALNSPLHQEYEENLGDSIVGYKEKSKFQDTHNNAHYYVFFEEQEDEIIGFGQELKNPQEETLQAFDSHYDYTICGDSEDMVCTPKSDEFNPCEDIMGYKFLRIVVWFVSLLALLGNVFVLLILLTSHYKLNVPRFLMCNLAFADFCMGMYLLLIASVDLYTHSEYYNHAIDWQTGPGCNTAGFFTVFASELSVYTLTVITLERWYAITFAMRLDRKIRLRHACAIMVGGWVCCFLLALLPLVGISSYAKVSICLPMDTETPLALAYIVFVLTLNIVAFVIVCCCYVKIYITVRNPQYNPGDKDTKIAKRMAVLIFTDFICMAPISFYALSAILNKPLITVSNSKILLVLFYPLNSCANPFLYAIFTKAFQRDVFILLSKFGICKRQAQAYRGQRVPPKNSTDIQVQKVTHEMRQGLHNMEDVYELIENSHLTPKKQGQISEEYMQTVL
Method in brief: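 Agonist-mode screen: TSHR HEK293 cells received test chemicals for half an hour at room temperature, then HTRF cAMP detection reagents for one hour prior to fluorescence measurement. Each chemical ran as a 15-concentration series, triplicated.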

[17] = qHTS assay to identify small molecule antagonists of the estrogen related receptor (ERR) signaling pathway from Tox21 library (AID 1224848); further: nearly all actives have a fitted effect of over 50% in size
Method in brief: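 Quantitative high-throughput format: ERR reporter cells (2,000/well) pre-incubated 6 h, treated 18 h at 37 C with compounds in DMSO alongside positive and negative controls, then read by ONE-Glo luminescence.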

[18] = qHTS assay to identify small molecule agonists of the estrogen related receptor (ERR) signaling pathway from Tox21 library (AID 1224849; calls by dose curve; further: nearly all actives have a fitted effect of over 15% in size); settings: ERR reporter cell line, ONE-Glo luciferase, 18 h; at 92.4 µM (top of the series) unless noted
Method in brief: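 Luminescent agonist read-out (One-Glo, 30-minute room-temperature incubation) following 18-hour compound treatment at 37 C of the ERR cell line, which had been plated 6 hours before dosing.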

[19] = qHTS assay to identify small molecule antagonists of the estrogen related receptor signaling pathway with the pleiotropic PPARgamma coactivator (PGC) from Tox21 10K library (AID 1224841; call rule not given here)
Method in brief: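 Luminescence (One-Glo, 30 min at room temperature) after 18 h compound treatment at 37 C of PGC/ERR reporter cells plated at 2,000 cells/well and settled 6 h beforehand.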
On the % scale 0 is the no-effect control and ±100 the full control effect.

COC(=O)c1ccccc1Cl
inactive: Potency [1] | outcome [2] | Potency [3] | outcome [4] | Potency [5] | outcome [6] | outcome [7] | outcome [8] | Potency [9] | outcome [10] | outcome [11] | outcome [12] | outcome [13] | outcome [14]

CC(C)(C)C(=O)CC(=O)C(C)(C)C
inactive: Potency [1] | Potency [3] | outcome [4] | Potency [5] | outcome [6] | Potency [15] | Potency [16] | outcome [11] | outcome [12] | outcome [13] | outcome [17] | activity change, positive = activation [18] 3.23%

C/C=C(\C)C(=O)OC/C=C(\C)CCC=C(C)C
inactive: Potency [1] | outcome [2] | Potency [3] | outcome [4] | Potency [5] | outcome [6] | outcome [10] | Potency [19] | outcome [11] | outcome [13] | outcome [17] | activity change, positive = activation [18] 10.5%

N[C@H]1C(O)O[C@H](CO)[C@@H](O)[C@@H]1O (some centres undefined)
inactive: Potency [1] | outcome [2] | Potency [3] | outcome [4] | Potency [5] | outcome [6] | outcome [8] | Potency [9] | outcome [10] | Potency [19] | Potency [15] | Potency [16] | outcome [11] | outcome [12] | outcome [13] | outcome [14] | outcome [17] | activity change, positive = activation [18] 3.25% [at 42.5 µM]

O=C(O)/C=C(\CC(=O)O)C(=O)O
inactive: Potency [1] | outcome [2] | Potency [3] | outcome [4] | Potency [5] | outcome [6] | outcome [7] | outcome [8] | Potency [9] | Potency [16] | outcome [11] | outcome [12] | outcome [14]

COc1ccc2cc(CCC(C)=O)ccc2c1
inactive: Potency [1] | outcome [2] | outcome [4] | outcome [6] | outcome [7] | outcome [10] | Potency [19] | Potency [16] | outcome [11] | outcome [12] | outcome [14] | outcome [17]
active: Potency [5] 13.8 µM | activity change, positive = activation [18] 114% [at 42.5 µM]

O=C(OOC(=O)c1ccccc1)c1ccccc1
inactive: Potency [1] | outcome [2] | Potency [3] | outcome [4] | Potency [5] | outcome [6] | outcome [7] | Potency [16] | outcome [11] | outcome [12] | outcome [13] | outcome [14]

CC(C)C(=O)Nc1cccc(C2CN3CCSC3=N2)c1 (centres undefined)
inactive: Potency [1] | outcome [2] | Potency [3] | outcome [4] | Potency [5] | outcome [6] | outcome [10] | Potency [16] | outcome [11] | outcome [12]

CCN1CCN(C(=O)N[C@@H](C(=O)N[C@@H]2C(=O)N3C(C(=O)O)=C(CSc4nnnn4C)CS[C@H]23)c2ccc(O)cc2)C(=O)C1=O
inactive: Potency [1] | outcome [2] | Potency [3] | outcome [4] | Potency [5] | outcome [6] | outcome [10] | Potency [16] | outcome [11] | outcome [12] | outcome [13] | outcome [14]

CC(C)C(C)C
inactive: Potency [1] | outcome [2] | Potency [3] | outcome [4] | Potency [5] | outcome [6] | outcome [7] | outcome [8] | Potency [9] | outcome [10] | Potency [16] | outcome [11] | outcome [12] | outcome [13] | outcome [14]

CC(C)(C)c1ccc(C(=O)CCCCl)cc1
active: Potency [3] 5.96 µM | Potency [5] 7.76 µM | Potency [9] 21.1 µM
inactive: Potency [1] | outcome [4] | outcome [6] | outcome [7] | outcome [8] | outcome [10] | Potency [16] | outcome [11] | outcome [12] | outcome [13]

CCN(CC)CC(=O)Oc1ccc(NC(C)=O)cc1
inactive: Potency [1] | outcome [2] | outcome [4] | Potency [5] | outcome [6] | Potency [9] | outcome [10] | Potency [16] | outcome [11] | outcome [12] | outcome [13] | outcome [14]

CCCOc1ccc(C(=O)OCCN(CC)CC)cc1N
inactive: Potency [1] | outcome [2] | Potency [3] | outcome [4] | Potency [5] | outcome [6] | outcome [7] | outcome [8] | Potency [9] | outcome [10] | Potency [16] | outcome [11] | outcome [12] | outcome [14]

C[C@@H]1CC[C@@]2(OC1)O[C@H]1C[C@H]3[C@@H]4CC[C@H]5C[C@@H](O)CC[C@]5(C)[C@H]4CC(=O)[C@]3(C)[C@H]1[C@@H]2C
inactive: activity change, negative = cytotoxicity [1] -0.0245% [at 6.97 µM] | activity, negative = inhibition [2] -0.792% [at 8.39 µM] | activation [3] 0.12% [at 8.36 µM] | viability change, negative = cytotoxic [4] 0.595% [at 8.39 µM] | activity change, negative = inhibition [5] 8.12% [at 10.5 µM] | viability change, negative = cytotoxic [6] 0.858% [at 8.39 µM] | activity change, negative = cytotoxicity [7] 4.92% [at 8.39 µM] | activity, negative = inhibition [8] -17.4% [at 8.39 µM] | activation [9] 0.221% [at 8.39 µM] | viability change, negative = cytotoxic [10] -2.49% [at 8.39 µM] | activation [16] -5.02% [at 8.39 µM] | activity change, negative = cytotoxicity [11] 3.36% [at 6.97 µM] | activation (H2AX phosphorylation) [12] 0.205% [at 14 µM] | activity change, negative = cytotoxicity [14] -1.3% [at 14 µM]

CC1(C)CC(N)CC(C)(C)N1
inactive: Potency [1] | outcome [4] | Potency [5] | outcome [6] | outcome [7] | outcome [8] | Potency [9] | Potency [19] | Potency [16] | outcome [11] | outcome [12] | outcome [13] | outcome [14] | outcome [17] | activity change, positive = activation [18] 4.2%

O=C[C@@H](O)[C@H](O)[C@H](O)CO
inactive: Potency [1] | outcome [2] | Potency [3] | outcome [4] | Potency [5] | outcome [6] | outcome [7] | outcome [8] | Potency [9] | Potency [16] | outcome [11] | outcome [12] | outcome [13] | outcome [14]
